# Laboratory results published in PubChem BioAssay (Tox21).
# Unmarked numbers belong to inactive results. Inconclusive results are not listed. Where a call stands in place of a potency, no number is given. Calls of active or inactive are those of the source. Unless noted, calls come from the whole dose curve; as a rule, active = well fitted curve in the direction sought with a large enough effect in the repeat runs; inconclusive = weak or mixed curves; inactive = no such curve, though single readings can be large; an effect the other way counts as inactive or inconclusive.
# What was measured:
# [1] = target: Thyrotropin receptor (Homo sapiens) (UniProt P16473); test: qHTS assay to identify small molecule agonists of the thyroid stimulating hormone receptor (TSHR) signaling pathway (AID 1224843; calls by dose curve; note: nearly all actives have a fitted effect of over 45% in size)
# Procedure, shortened: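 TSHR-expressing HEK293 cells (800 per well) were exposed to compounds for 30 min at room temperature. cAMP was then detected by HTRF competition with cAMP-d2 and anti-cAMP cryptate, read after 1 h at room temperature. Fifteen concentrations, triplicate.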
# [2] = qHTS assay to identify small molecule agonists of the hypoxia (HIF-1) signaling pathway - cell viability counter screen (AID 1224844; calls by dose curve; note: nearly all actives have a fitted effect of over 50% in size)
# Procedure, shortened: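 Multiplexed with the HRE beta-lactamase assay, this viability read used CellTiter-Glo luminescence (30 min, RT) on HRE-bla ME-180 cells treated 17 hrs with compounds in 0.5% dialyzed FBS medium.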
# [3] = qHTS assay to identify small molecule agonists of H2AX (AID 1224845; active = well fitted activation curve with a large enough effect in the signal ratio in the repeat runs, not every such curve was filed as active; the % refers to the signal ratio)
# Procedure, shortened: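 Wild-type CHO-K1 cells plated overnight, then exposed 3 hr at 37C to compounds at 15 concentrations (0.76% DMSO). Lysed, then HTRF anti-pH2AX(S139)-cryptate/anti-H2AX-d2 detection after 24 hr at room temperature; emissions 665 and 620 nm.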
# [4] = qHTS assay to identify small molecule agonists of H2AX - cell viability counter screen (AID 1224847; calls by dose curve; note: top concentration of the series differs between compounds; nearly all actives have a fitted effect of over 30% in size)
# Procedure, shortened: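 Cytotoxicity counter screen in wild-type CHO-K1 cells: a 3 hr compound treatment at 37C across 15 concentrations, followed by CellTiter-Glo luminescence to gauge viable cells.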
# [5] = qHTS RealTime-Glo MT Cell Viability Assay in HepG2 cells - 24 hour (AID 1224867); note: nearly all actives have a fitted effect of over 50% in size
# Procedure, shortened: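 Cells + NanoLuc/prosubstrate dispensed (600 cells/well) → 5 h at 37 C/5% CO2 → compounds in DMSO transferred → 40 h incubation at 37 C, luminescence read at 0, 8, 16, 24, 32, 40 h.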
# [6] = qHTS RealTime-Glo MT Cell Viability Assay in HEK293 cells - 32 hour (AID 1224868); note: nearly all actives have a fitted effect of over 50% in size; note: potency is the fitted concentration of half-maximal effect
# Procedure, shortened: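 Tox21 10K qHTS, HEK293, 600 cells/well, RealTime-Glo reagent co-dispensed with cells; 5 h preincubation, compound by pintool, 37 C, luminescence at 0–40 h.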
# [7] = A CellTox Green Cytotoxicity Assay to monitor cytotoxicity in HEK293 cells - 0 hour (AID 1224869); note: nearly all actives have a fitted effect of over 50% in size; note: potency is the fitted concentration of half-maximal effect
# Procedure, shortened: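 Seeding of HEK293 cells together with cytotoxicity dye preceded a 5 h incubation at 37 C/5% CO2. Test compounds in DMSO were then added and fluorescence monitored across 40 h.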
# [8] = qHTS assay to identify small molecule agonists of the hypoxia (HIF-1) signaling pathway (AID 1224846; active = well fitted activation curve with a large enough effect in the signal ratio in the repeat runs, not every such curve was filed as active; the % refers to the signal ratio)
# Procedure, shortened: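 Hypoxia-pathway activation was scored as increased beta-lactamase from an HRE-controlled reporter in ME-180 cells; plated at 2,000 cells per well with 0.5% dialyzed FBS, they were exposed 17 hrs to compounds and then given CCF4-AM.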
# [9] = qHTS assay to identify small molecule antagonists of the estrogen related receptor (ERR) signaling pathway from Tox21 library (AID 1224848); note: nearly all actives have a fitted effect of over 50% in size; note: potency is the fitted concentration of half-maximal effect
# Procedure, shortened: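 Cells: ERR line, 2,000/well; 6 h preincubation 37 C/5% CO2. Cpd in DMSO via pin tool; 18 h, 37 C. ONE-Glo, 30 min RT, luminescence.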
# [10] = qHTS assay to identify small molecule agonists of the estrogen related receptor (ERR) signaling pathway from Tox21 library (AID 1224849; calls by dose curve; note: nearly all actives have a fitted effect of over 15% in size); conditions: ERR reporter cell line, ONE-Glo luciferase, 18 h; at 92.4 µM (top of the series) unless noted
# Procedure, shortened: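 Six hours post-seeding at 37 C/5% CO2, ERR cells receive DMSO-solubilised compounds; after 18 h at 37 C, ONE-Glo reagent is applied and luminescence recorded.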
# Sequence of Thyrotropin receptor (Homo sapiens) (P16473 whole entry, looked up): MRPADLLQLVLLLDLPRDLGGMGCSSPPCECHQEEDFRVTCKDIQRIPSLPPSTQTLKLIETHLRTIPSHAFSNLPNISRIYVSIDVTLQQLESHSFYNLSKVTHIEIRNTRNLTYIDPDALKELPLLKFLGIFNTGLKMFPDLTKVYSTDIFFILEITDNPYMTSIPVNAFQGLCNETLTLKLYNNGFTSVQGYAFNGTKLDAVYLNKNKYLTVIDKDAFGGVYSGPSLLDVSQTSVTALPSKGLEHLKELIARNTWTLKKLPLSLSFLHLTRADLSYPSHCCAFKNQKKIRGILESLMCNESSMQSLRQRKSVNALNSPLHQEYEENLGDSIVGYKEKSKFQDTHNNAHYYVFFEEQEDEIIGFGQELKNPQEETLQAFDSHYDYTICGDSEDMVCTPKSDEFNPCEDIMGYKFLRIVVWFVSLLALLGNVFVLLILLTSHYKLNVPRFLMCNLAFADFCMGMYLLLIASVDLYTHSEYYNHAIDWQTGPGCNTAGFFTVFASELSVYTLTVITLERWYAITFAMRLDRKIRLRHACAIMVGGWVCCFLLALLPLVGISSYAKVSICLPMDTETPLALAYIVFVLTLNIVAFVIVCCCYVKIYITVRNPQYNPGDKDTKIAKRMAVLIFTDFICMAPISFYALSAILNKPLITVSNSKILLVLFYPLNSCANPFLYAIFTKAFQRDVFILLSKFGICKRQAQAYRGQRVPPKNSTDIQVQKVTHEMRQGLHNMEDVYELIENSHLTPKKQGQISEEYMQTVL
Structure (SMILES),Potency [1],Potency [2],Potency [3],Potency [4],Potency [5],Potency [6],Potency [7],outcome [8],Potency [9],"activity change, positive = activation [10]"
CC/C=C\CCOC(=O)C(C)C,inactive,inactive,inactive,inactive,inactive,inactive,inactive,–,–,–
CCCCNc1cc(C(=O)O)cc(S(N)(=O)=O)c1Oc1ccccc1,inactive,inactive,inactive,inactive,inactive,inactive,inactive,–,–,–
C/C(=N\O)[C@@H](C)NCC(C)(C)CN[C@H](C)/C(C)=N/O,inactive,–,inactive,inactive,inactive,inactive,–,inactive,–,–
CCOC(=O)c1ccccc1O,inactive,–,inactive,inactive,inactive,inactive,inactive,inactive,inactive,1.87% [at 42.5 µM]
CN1CCN(c2c(F)cc3c(=O)c(C(=O)O)cn4c3c2SCC4)CC1,inactive,inactive,–,inactive,inactive,inactive,inactive,–,–,–
NCCCN1CCN(CCCN)CC1,inactive,inactive,inactive,inactive,inactive,inactive,inactive,–,–,–
CC[C@H]1CC[C@H](NCc2cc3c(cc2OC)[C@H]2C[C@H]2C(=O)N3C)[C@H](c2ccccc2)N1,inactive,–,inactive,inactive,inactive,19.5 µM (active),inactive,inactive,27.3 µM (active),-40.9%
O=C(Cl)c1cccc([N+](=O)[O-])c1,inactive,–,inactive,inactive,inactive,inactive,inactive,inactive,inactive,0.643%
O=C1CCC(C2CCCCC2)CC1,inactive,–,inactive,inactive,inactive,–,43.6 µM (active),inactive,inactive,-9.72%
CN1[C@@H]2CC[C@H]1CC(OC(=O)c1c[nH]c3ccccc13)C2 (stereo not given in full),inactive,inactive,inactive,inactive,inactive,inactive,inactive,–,–,–
CC(=O)O[C@H]1CC[C@@]2(C)C(=CC[C@@H]3[C@@H]2CC[C@]2(C)C(C(C)=O)=CC[C@@H]32)C1,inactive,inactive,inactive,–,inactive,–,inactive,–,–,–
CCCOc1ccc2c(c1)CC[C@@H]1[C@@H]2CC[C@]2(C)C(OC)CC[C@@H]12 (stereo not given in full),inactive,inactive,inactive,–,inactive,inactive,–,–,inactive,-2.22% [at 42.5 µM]
CCOC(=O)CS,inactive,–,inactive,inactive,inactive,inactive,inactive,inactive,–,-14.3%
O=C1CCCCCCCCCCC(=O)OCCO1,inactive,inactive,inactive,–,inactive,inactive,–,–,–,–
CN1CCN(C2=Nc3cc(F)ccc3Cc3ccccc32)CC1,inactive,–,inactive,inactive,inactive,–,inactive,inactive,inactive,0.425% [at 42.5 µM]
CCNCCO,inactive,inactive,–,inactive,inactive,inactive,inactive,inactive,–,–
OCC(CBr)(CBr)CBr,inactive,inactive,–,inactive,inactive,–,inactive,inactive,–,–
O=[N+]([O-])c1nccn1CO[C@@H](CO)[C@H](O)CO,inactive,–,inactive,inactive,inactive,inactive,inactive,inactive,inactive,7.4% [at 42.5 µM]
CC1=NN(c2cc(Cl)c(S(=O)(=O)O)cc2Cl)C(=O)C1N=Nc1ccc(S(=O)(=O)O)cc1 (stereo not given),inactive,inactive,–,inactive,inactive,inactive,inactive,inactive,–,–
FC(F)(F)c1ccccc1,inactive,–,inactive,inactive,inactive,inactive,inactive,inactive,inactive,2.08%
CCN[C@H]1CN(CCCOC)S(=O)(=O)c2sc(S(N)(=O)=O)cc21,inactive,inactive,inactive,inactive,inactive,inactive,inactive,–,–,–
CC(C)S,inactive,–,inactive,inactive,inactive,inactive,inactive,inactive,inactive,3.07%
Cc1c(-c2ccccc2)oc2c(C(=O)OCCN3CCCCC3)cccc2c1=O,inactive,inactive,inactive,inactive,inactive,–,inactive,–,–,–
CCCCC(=O)O[C@]1(C(=O)CO)[C@H](C)C[C@H]2[C@@H]3CCC4=CC(=O)C=C[C@]4(C)[C@@]3(F)[C@@H](O)C[C@@]21C,inactive,–,inactive,inactive,inactive,inactive,–,inactive,inactive,-4.32% [at 42.5 µM]
C=O,inactive,–,inactive,inactive,inactive,inactive,inactive,inactive,inactive,0.267%
